{"source": "ChEMBL document CHEMBL1201862", "about": "“PubChem BioAssay data set” (2004)", "note": "Screen size: about 57,000 sequences; about 4,100 (7.2%) were called active. Cut-off read from the data, not from the text of the source: active = GI50 up to about 1.1 µM and inactive = higher. These entries were drawn from the full list. Potency and affinity values are given separately.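 Test compounds were applied to cells in 96-well plates for 48 hours at 5 doses. The concentration for 50% growth inhibition is given as GI50.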"}
{"tested_on": "SK-MEL-5", "experiment": "NCI tumour cell line growth inhibition, 48 h", "units": {"GI50": "µM"}}
{"substance": "cis-Bis[[(trimethylsilyl)methyl]amino]tetrachloroplatinum(IV), CHEMBL2146191", "GI50": 3.48}
{"substance": "[Bis(aminomethyl)tetramethylenesilane]tetrachloropaltinum(IV), CHEMBL2146189", "GI50": 5.77}
{"substance": "CISPLATIN, CHEMBL11359", "GI50": 2.69}
{"substance": "[Bis(aminomethyl)tetramethylenesilane]dichloropaltinum(II), CHEMBL2146205", "GI50": 14.8}
{"substance": "[Bis(aminomethyl)pentamethylenesilane]dichloropaltinum(II), CHEMBL2146202", "GI50": 3.3}
{"substance": "[Bis(aminomethyl)diethylsilane]tetrachloroplatinum(IV), CHEMBL2146203", "GI50": 73.8}
{"substance": "[Bis(aminomethyl)ethylmethylsilane]tetrachloroplatinum(IV), CHEMBL2146192", "GI50": 1.15}
{"substance": "[Bis(aminomethyl)pentamethylenesilane]tetrachloropaltinum(IV), CHEMBL2146204", "GI50": 3.21}
{"substance": "mu-(1,7-nanodiamine-N,N')bis-(cis-aminedichloroplatimum (II)), CHEMBL2146215", "GI50": 5.82}
{"substance": "[Bis(aminomethyl)dimethylsilane]dichloroplatinum (II), CHEMBL2146201", "GI50": 11.2}
{"substance": "[Bis(aminomethyl)dimethylsilane]tetrachloroplatinum(IV), CHEMBL2146190", "GI50": 3.85}
